Compound activity (PubChem BioAssay)
DT40 TDP1 CPT: DT40-hTDP1 cell growth loss with CPT | chicken DT40 Tdp1-/-;hTDP1 cells + 20 nM CPT, ATP luminescence, 48 h | Potency, µM (top dose mostly 46.2 µM), for inactives: at the highest dose activity change, negative = growth inhibition, most hits filed as inhibitors | 420,000 compounds, 12% hits | AID 686979; further: potency means the concentration at half of the fitted maximal effect; nearly all actives have a fitted effect of over 55% in size
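Chicken DT40 Tdp1-/- cells complemented with human TDP1, 400 cells/well, exposed to compounds plus 20 nM camptothecin for at least 48 h at 37 C; viability read as ATP content by CellTiter-Glo luminescence.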
IL-1B inflam inh: blocks inflammasome-driven IL-1 beta release; THP-1 LPS/ATP IL-1B secretion, AlphaLISA, 16 h; hits give low values; AID 743279; 360,000 compounds, 4.7% hits; activity change, % at 57.5 µM; in the data active means activity change below about -50%; inconclusive means mostly about -30% to -49%
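Secreted IL-1B measured by AlphaLISA bead assay after 16 h compound exposure of THP-1 cells; compounds (final up to 57.5 uM) added 1 h before LPS (250 ng/mL) and ATP (1.25 mM) stimulation; lower signal means less secretion.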
12-LOX inh: inhibitors of human 12S-lipoxygenase ALOX12; P18054; purified 12hLO, xylenol orange hydroperoxide absorbance; Potency, µM (series often up to 108 µM), without a hit: top-dose activity change, negative = inhibition, most hits filed as inhibitors; 580,000 compounds, 1.1% hits; further: potency means the concentration at half of the fitted maximal effect
Target sequence (P18054 whole entry, looked up): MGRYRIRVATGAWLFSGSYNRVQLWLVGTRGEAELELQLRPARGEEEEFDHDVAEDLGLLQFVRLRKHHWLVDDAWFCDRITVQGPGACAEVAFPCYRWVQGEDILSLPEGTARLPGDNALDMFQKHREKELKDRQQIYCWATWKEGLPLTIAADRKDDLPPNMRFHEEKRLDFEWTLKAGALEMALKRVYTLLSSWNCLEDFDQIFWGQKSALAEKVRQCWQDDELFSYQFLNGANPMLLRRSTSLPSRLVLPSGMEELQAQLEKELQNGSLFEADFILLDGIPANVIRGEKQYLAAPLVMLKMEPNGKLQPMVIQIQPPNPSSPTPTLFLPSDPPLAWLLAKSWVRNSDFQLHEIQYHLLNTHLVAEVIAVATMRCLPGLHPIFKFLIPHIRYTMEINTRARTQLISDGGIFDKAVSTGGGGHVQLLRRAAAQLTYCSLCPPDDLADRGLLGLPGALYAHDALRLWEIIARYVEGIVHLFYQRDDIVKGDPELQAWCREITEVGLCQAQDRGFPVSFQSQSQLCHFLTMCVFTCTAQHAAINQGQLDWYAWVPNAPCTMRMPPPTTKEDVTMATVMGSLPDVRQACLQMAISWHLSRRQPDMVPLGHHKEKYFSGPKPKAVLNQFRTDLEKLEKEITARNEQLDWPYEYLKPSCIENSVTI
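Purified human 12hLO (150 nM final) in 25 mM Hepes, 0.01% Triton X-100, pH 7.0 was preincubated 15 min at room temperature with compound. Then 40 uM arachidonic acid was added, 30 min. Hydroperoxide was read by Fe-XO absorbance ratio 573/405 nm.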
DT40 TDP1 no CPT: qHTS for Inhibitors of human tyrosyl-DNA phosphodiesterase 1 (TDP1): qHTS in cells in absence of CPT. DT40 Tdp1-/- hTDP1 cells, no CPT, ATP luminescence, 48 h. Potency, µM (doses to about 46.2 µM), without a hit: at the highest dose activity change, negative = growth inhibition, most hits filed as inhibitors. 420,000 compounds, 15% hits. AID 686978, 2013; further: potency means the concentration at half of the fitted maximal effect; nearly all actives have a fitted effect of over 55% in size
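DT40 Tdp1-/-;hTDP1 cells, no CPT (DMSO vehicle only), 400 cells/well; compounds pin-transferred; ≥48 hr, 37 °C; CellTiter-Glo 30 min RT dark, luminescence read.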
HT1080 IDH1KD tx: HT-1080 IDH1 knockdown cell toxicity (counter line). HT-1080 IDH1 knockdown viability, ATP luminescence, 48 h. 360,000 compounds, 2% hits. Potency, µM (titrated, usually from 46.1 µM), without a hit: at the top dose activity, negative = toxicity, actives largely listed as cytotoxic. AID 686971;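 further: potency means the concentration at half of the fitted maximal effect; 0% = DMSO wells and -100% = cell-free medium wells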
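After a 2 h attachment period, IDH1KD HT-1080 cells took pin-transferred compound for 48 h at 37 °C; ATP-based luminescence after 10 min room-temperature reagent incubation reported viability.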
HT1080-NT tox: kills 2HG-producing HT-1080-NT fibrosarcoma cells; 360,000 compounds, 1.6% hits; HT-1080-NT fibrosarcoma viability, CellTiter-Glo ATP luminescence, 48 h; Potency, µM (doses to about 46.1 µM), for the others: at the top dose activity, negative = less viability, usual class: cytotoxic;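 further: NT is the 2HG producing partner of a matched IDH1 knockdown line; potency means the concentration at half of the fitted maximal effect; 0% = DMSO-treated cells and -100% = media-only wells without cells; nearly all actives have a fitted effect of over 55% in size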
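Fibrosarcoma NT cells, 750 per well in 5% FBS RPMI, were exposed to compound for 48 hours. Viability: CellTiter-Glo luminescence.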
Active calls of the source: *; ? = inconclusive; . = not tested or not shown; ! = repeats disagree; [ ] = another dose, or the depositor's remark. The entries come from a sample that favours hits as a whole. Unless noted, the call rests on the fitted dose curve; in most records, active means well fitted curve in the direction sought with a large enough effect; inconclusive means small, poorly fitted or top-dose-only effect, or another doubt; inactive means no such curve, though single readings can be large; an effect the other way counts as inactive or inconclusive. Unless noted, on the % scale 0 is the no-effect control and ±100 the full control effect.

SMILES	DT40 TDP1 CPT	IL-1B inflam inh	12-LOX inh	DT40 TDP1 no CPT	HT1080 IDH1KD tx	HT1080-NT tox
C=C1C[C@H]2[C@H]3CCC(=O)[C@@]3(C)CC[C@@H]2[C@@]2(C)C=CC(=O)C=C12	.	.	0%[57.4 µM]	.	.	.
O=C1NC(=O)N(c2cccc(Br)c2)C(=O)/C1=C/c1ccsc1	?	-24	45µM*	?	23µM*	?
CN(C)CCN(C)CCc1ccc(Cl)c(Cl)c1	16µM*	.	?	21µM*	.	.
Cc1cccc(-n2c(/C=C/c3cn(C)c4ccccc34)nc3ccccc3c2=O)c1	6.5µM*	.	?	9.2µM*	.	.
COc1ccc(C2/C=C\CN(C(=O)Oc3ccc(C(F)(F)F)cc3)CC(=O)N2Cc2ccc(F)cc2)cc1 (stereo not drawn)	?	53	-15%	?	-3%	-10%
CCCCn1nnnc1C(CC)N1CCC2(CC1)C(=O)NCN2c1ccccc1 (stereo not drawn)	?	-3	?	?	11%	7%
CCOC(=O)[C@]12Cc3cc(C)ccc3[C@H]1N(C)C(=O)c1cc(OC)ccc12	21µM*	-116*	0%	23µM*	16µM*	?
O=C1NCCCCCCN[C@H]2CCC[C@@H]12	.	.	21%	.	.	.
Cc1nnc(NC(=O)c2cccn(Cc3cccc([N+](=O)[O-])c3)c2=O)s1	-12%	.	-11%	-5%	.	.
Cc1cccc(NC(=O)CN2CCN(C(=O)COc3cccc(Br)c3)CC2)c1C	-28%	-7	297%	?	4%	-1%
CC(=O)c1cccc(NC(=O)c2cccn(Cc3cccc(C)c3)c2=O)c1	23µM*	.	-10%	21µM*	.	.
COc1ccc(-n2c(/C=C3\C(=O)Nc4ccccc43)nc3ccccc3c2=O)cc1	?	-22	?	?	1%	12%
CC1(C)C(=O)[C@@H]2OC2[C@@]2(C)C1CC(O)[C@]1(C)C2CC[C@@]2(C)C(c3ccoc3)OC(=O)C3OC312 (stereo partly drawn)	-26%	.	.	?	.	.
COC(=O)C1=C(c2ccccc2OCc2ccccc2)C[C@@H]2CC[C@H]1N2C(=O)NCc1cccc(C(F)(F)F)c1	?	-9	9%	16µM*	-10%	-17%
COc1cc2c(cc1Oc1cccc(N(C)C)c1)NC(=O)C21CCN(c2ncccn2)CC1	.	.	3%	.	.	.
CCOc1ccccc1CN1C2CCC1CC(c1ccc(C)cc1)C2 (stereo not drawn)	23µM*	-12	-29%	18µM*	-26%	-27%
CCOC(=O)[C@]12Cc3cc(C)ccc3[C@H]1N(C)C(=O)c1ccccc12	16µM*	-13	?	16µM*	-16%	0%
Cc1cccc(CN2CCCC(C(=O)c3ccc(C(F)(F)F)cc3)C2)n1 (stereo not drawn)	?	17	-6%	18µM*	?	0%
CC(=NCc1ccco1)c1c(O)n(C)c(=O)n(C)c1=O	-22%	-11	-12%	-13%	-22%	-3%
Cc1cc(C)c(-c2csc(NC(=O)COC(=O)c3ccc4c(c3)OCO4)n2)c(C)c1	?	-5	-6%	26µM*	9%	14%
O=C1NC(=O)C(=Cc2csc3ccccc23)C(=O)N1	16µM*	-21	40µM*	18µM*	0%	0%
COc1ccccc1C(=O)N1CCC2(CC1)c1nccn1-c1ccccc1CN2C	.	.	11%	.	.	.
CC(=O)c1ccc(Oc2nc(C)nc3c2oc2ccccc23)cc1	?	.	-10%	?	.	.
CN1CCN([C@H]2[C@@H]3OC[C@@H](O3)[C@@H](NCc3ccccn3)[C@@H]2O)CC1	.	.	146%[176 µM]	.	.	.
CSCCC(c1nnnn1C(C)(C)C)N1CCC2(CC1)C(=O)NCN2c1ccccc1 (stereo not drawn)	?	-10	5%	?	2%	-22%
SMILES	DT40 TDP1 CPT	IL-1B inflam inh	12-LOX inh	DT40 TDP1 no CPT	HT1080 IDH1KD tx	HT1080-NT tox
CC(=O)O[C@@]12CO[C@@H]1C[C@@H](O)[C@@]1(C)C(=O)[C@H](O)C3=C(C)[C@@H](OC(=O)[C@H](O)[C@@H](NC(=O)c4ccccc4)c4ccccc4)C[C@@](O)([C@@H](OC(=O)c4ccccc4)C12)C3(C)C (stereo partly drawn)	0.046µM*	30	21%	0.065µM*	0.013µM*	0.21µM*
CCc1ccc(Nc2nc3c(S(=O)(=O)c4ccc(C)cc4)nnn3c3ccsc23)cc1	3.7µM*	.	-15%	3.7µM*	.	.
CN(C)[C@@H]1C(=O)C(C(N)=O)=C(O)[C@@]2(O)C(=O)C3=C(O)c4c(O)cccc4[C@@](C)(O)C3[C@H](O)C12 (stereo partly drawn)	?	18	?	18µM*	0%	-17%
Nc1cnn(-c2ccccc2)c(=O)c1Cl	7%	26	?	16%	0%	1%
COc1ccccc1CNC(=O)CCC1N=C2c3ccccc3N=C(SCc3cccc(Cl)c3)N2C1=O (stereo not drawn)	?	.	-10%	?	.	.
O=C(NCCSc1c(-c2ccccc2)[nH]c2ccccc12)c1ccc(S(=O)(=O)N2CCOCC2)cc1	5.8µM*	.	-2%	8.2µM*	.	.
CC1CCN(CC(=O)Nc2ccc(C#N)c(Cl)c2)CC1	.	.	1%	.	.	.
COc1cccc(CC(=O)N2[C@H]3CC[C@@H]2c2cnc(-c4ccccc4)nc2C3)c1	.	.	36%	.	.	.
COc1ccc(Nc2nc(NC(C)C)nc3ccsc23)cc1OC	18µM*	-89*	-2%	18µM*	-26%	?
CC/C(=C\C=C\[C@@H]1C=C[C@@H]2CCC[C@H]2[C@@H]1C(=O)c1ccc[nH]1)[C@@H]1O[C@@H]([C@@H](C)C(=O)O)CC[C@@H]1C	7.3µM*	0	.	5.8µM*	8.2µM*	10µM*
CCc1cc2c(cc1-c1csc(C/C(N)=N/O)n1)C(C)(C)CCC2(C)C	?	-19	-10%	18µM*	?	?
O=C1CN=C(c2ccccc2)c2ccccc2N1Cc1ccc(C(F)(F)F)cc1	22µM*	5	20%	?	-28%	7%
C[C@@H]1CN([C@H](C)CO)C(=O)c2c(c3ccccc3n2C)-c2ccccc2CO[C@@H]1CN(C)Cc1ccc(O)cc1	21µM*	?	-68%	15µM*	-5%	-6%
CC(C)c1ccc(NC(=O)c2ccc(F)c(S(=O)(=O)N3CCc4ccccc4C3)c2)cc1	4.6µM*	.	?	5.2µM*	.	.
C=C[C@H]1CN2CC[C@H]1C[C@@H]2CNCc1ccc2c(c1)OCO2	.	.	101%[176 µM]	.	.	.
COc1ccc2c(c1)[C@@]13CCCCC1[C@@H](C2)N(C)CC3 (stereo partly drawn)	-125%	.	.	16µM*	.	.
Cc1nn(-c2nccs2)c2c1C(=O)CC(C)(C)C2Br (stereo not drawn)	?	?	-2%	16µM*	-29%	-16%
